# Laboratory results from the supplement of paper PMC6555819.
# Test system: RARb:RXRa (NR concentration 270 nM, RXRa partner concentration 90 nM)
# Experiment: PBM binding z-score (relative to random genomic background probes); higher = stronger binding; sequences stand for … in GC…GCGATTGACAGCGTAGAATGAAGG
# In short: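 The probes on custom Agilent 4×180K protein-binding microarrays were double-stranded, with 34-nt variable regions bearing direct-repeat seeds, single-nucleotide variants, half-site ablations and random human genomic background sequences. Incubation lasted 1 h with ligand-free nuclear receptor dimers in PBS pH 7.4, 2% milk, 0.02% Triton X-100, 1 mM DTT, 0.2 mg/mL BSA and 0.4 mg/ml salmon testes DNA. Antibodies against each partner (one per run) detected bound dimers, and fluorescence scans were regression-normalized. Binding z-scores take the random background probes as reference.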
row,Sequence,PBM binding z-score
1,CCTTACGGGTCACGAGGTTATAACACGACGAGCG,4.58
2,GGAACGAGTGCATTCGAGTTGATAGCATGGCGAT,-0.311
3,TAGCCTCGGTCATGGGCCAGTATACCACGCGAAC,2.42
4,TCGAGTAGGTTAGGGGCATTGAGAATGGCGTCGA,1.03
5,CCTAGCTGGCCAGGGTCACTCAAGCATTTCGCTT,2.35
6,CCAACTGGGGCATAAGGTTACCATAAGCCAGCCC,1.6
7,CTACCAAGGTGCACAAGGTCGTTGATTACTATTC,1.29
8,TCAGATAGGTAATACAGGTGAAAGTCGGCATCTA,0.567
9,GGAACGAGGGCATTCGAGTTAATAGCATGGCGAT,1.8
10,CCTAGCAGGCCAATCTGAGTCACTCAAGGCTTGA,-0.0528
11,CTACCATGGTGAACAAGGTCGTTGATTACTATTC,0.627
12,ATCTCTAGATAAAGATAGTTCAGTGAATGCAAAT,0.124
13,TCTAGTTTGTCACGGAGGTCACACACGACGGGTA,3.54
14,CAAACTAGGTCACCGGAAGGTCAAAGTGCGCATG,5.39
15,TCGAGTAGGTTAGTCGGCGCATTCAGCCAACATA,-0.141
16,CCTAGCAGGCCACTCTGGGTCACTCAAGGCTTGA,1.55
17,TCATATAGGTAAATGCTATGTGAAAGTCCGATCT,0.304
18,AGTCAAAGTTCAGGACGAGGTAACGTCAAGCACG,4.25
19,TGTTAAAGTTCAAAGGTAACGTAAGTATCCACAC,4.93
20,AGAATGAGGTTATTAAGATCACGGAATTGCGGTC,1.43

row,Sequence,PBM binding z-score
1,CCTTACGGGTCACGGACAGGTTATAGCATTTGGA,4.37
2,CTCGAAAGGTCGGTTGAGGTGAGTATTCGGATAA,3.25
3,ACAGACAGGTGATGCAGGTAACTCAGGCTATCAT,-0.0709
4,CCATACGGGTCACTCCAGGTTATAGCATCGGAGT,3.54
5,TAGCCTAGGTCAGATCGGGCCATTATACGCTATA,2.84
6,CCCTACGGGTCACTCCAGGTTATAGCATCGGAGT,3.66
7,CCTACTGGGCCAAGGACATTGATCAGTCAAAGCA,0.145
8,TCTTGTAGATCAAGAAGGTTAAGAAAGCCTGAGT,0.732
9,CCTTACGGGTCACGAGGTTATAGCACGACGAGCG,4.62
10,CTACCAAGGTGAACAAGGCCGTTGATTACTATTC,1.59
11,GCAGACAGGTGAAACGCGGGTAACTCAGGGTGGC,0.691
12,CCAGACAGGTGAGAAGGTATCTCAGCCTCGATTA,0.303
13,CTACCAAGGTGAACAAGGTCGTGGATTACTATTC,2.45
14,CCTTACGGGTCACTCCAGGTTATAGAATCGGAGT,3.68
15,ATCTAAAGGTCGACGAGGTGAGTATACACCGTTT,3.91
16,ATACCTAGGTGATCGTGAGGTCGTTGATACTAAC,1.09
17,TAGTCTAGGTCAGATCGGGCCAGTATACGCTATA,3.25
18,AGTCAAAGTTCATCTAGGTAACGTACGATATGCT,5.06
19,CCGACTGGGGCAGAAAGGTTACCAGACCATCCGG,1.89
20,TCATATAGGTAAATGCTTGGTGAAAGTCCGATCT,0.221
